Measured potencies and affinities stand elsewhere. Results filed as inconclusive are left out. Active and inactive are the calls of the source.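 How the source made its calls: active means fluorescent signal drops by 40% or more, counted as a hit; inconclusive means no clear call, values can overlap the other calls; inactive means the rest, including any activity in the opposite direction.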

The nature of the test: blockers of FN fibrillogenesis by fibroblasts – AH1F cells, Alexa488-FN fluorescence, cherry-picks, dose response (AID 1035475).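 Further: AH1F fibroblasts incorporating labeled fibronectin into their extracellular matrix.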 To be noted: Alexa488-fibronectin deposition fluorescence, overnight; series mostly up to 35 µM.
Take `C[C@@H]1CN([C@H](C)CO)C(=O)c2cc(NC(=O)CCCN(C)C)ccc2O[C@H]1CN(C)Cc1ccc(-c2ccccc2)cc1`: the result was inactive.
To `CN(C)C(=O)c1ccc(-c2ccc3c(c2)[C@H]2[C@H](CCN2C(=O)c2ccc(F)cc2)[C@@H](CO)N3C)cc1` belongs “inactive”.
To `N#C[C@H]1[C@H](c2ccccc2C2=CCCCC2)[C@H](CO)N1S(=O)(=O)c1ccccc1` belongs “inactive”; to `CCOC(=O)C1=C(C)Nc2nc3ccccc3n2C1c1ccncc1` (stereo not given), “inactive”.
On to `C[C@H]1CN([C@@H](C)CO)C(=O)c2cc(-c3ccccc3)cnc2O[C@H]1CN(C)C(=O)c1cccc(F)c1`, for which the molecule was classed as inactive.
To `Cc1cccc(NC(=O)Nc2ccc(S(=O)(=O)Nc3onc(C)c3C)cc2)c1` belongs “inactive”; to `COc1ccc(C)cc1N(CC(=O)Nc1cccc(N(C)S(C)(=O)=O)c1)S(C)(=O)=O`, “inactive”.
Take `Cc1ccc(C(O)c2ncc(-c3cccc4ccccc34)[nH]2)cc1F` (stereo not given): the molecule was classed as inactive.
To `COc1cccc(-c2ccc3c(c2)[C@@H]2[C@@H](CCN2S(=O)(=O)c2cccc(OC)c2)[C@@H](CO)N3)c1` belongs “inactive”; to `O=C(Nc1ccccc1F)N1C[C@H]2[C@@H](c3ccccc31)[C@@H](CO)N2C(=O)C1CC1`, “inactive”; to `CCOc1ccccc1NC(=O)c1c(NC(=O)CCC(=O)O)sc2c1CCCCC2`, “inactive”.
To `CO[C@H]1CN(C)C(=O)c2cc(NC(=O)Nc3ccc(Cl)c(Cl)c3)ccc2OC[C@@H](C)NC[C@@H]1C` belongs “inactive”; to `COC(=O)C[C@@H]1CC[C@H]2[C@@H](COc3ccc(NC(=O)Cc4cccs4)cc3C(=O)N2C)O1`, “inactive”; to `C[C@H]1CN([C@@H](C)CO)C(=O)c2cc(NC(=O)C3CCCCC3)ccc2O[C@H]1CN(C)Cc1ccc(-c2ccccc2)cc1`, “inactive”.
Take `CC1(C)Cc2c(C#N)c(SCC(=O)c3ccccc3)nc(N3CCOCC3)c2CS1`: the outcome was inactive.
On to `C[C@H]1CN([C@@H](C)CO)C(=O)c2cc(-c3ccccc3)cnc2O[C@@H]1CN(C)C(=O)c1cccc(F)c1`, for which the result was inactive.
To `C[C@H](CO)N1C[C@H](C)[C@@H](CN(C)C(=O)c2cccc(F)c2)Oc2ncc(-c3ccccc3)cc2C1=O` belongs “inactive”; to `O=S(=O)(c1cccc(F)c1)N1CC[C@@H]2[C@H]1c1cc(-c3cccc(F)c3)ccc1N[C@@H]2CO`, “inactive”.
To `C[C@@H]1CN([C@@H](C)CO)C(=O)c2cc(NC(=O)CCCN(C)C)ccc2O[C@H]1CN(C)Cc1ccc(-c2ccccc2)cc1` belongs “inactive”; to `NC(=O)C1=C[C@H](c2coc3ccccc3c2=O)C[C@H](OCCCCO)O1`, “inactive”.
Consider `COC(=O)C[C@@H]1CC[C@@H]2[C@@H](COc3ccc(NC(=O)Cc4cccs4)cc3C(=O)N2C)O1`, for which the molecule was called inactive.
On to `C[C@H]1CN([C@@H](C)CO)C(=O)c2cccc(NC(=O)Nc3ccc(C(F)(F)F)cc3)c2O[C@H]1CN(C)C(=O)Nc1cccc2ccccc12`, for which the call was inactive.
To `COCC(=O)Nc1ccc2c(c1)C(=O)N(C)[C@@H]1CC[C@H](CC(=O)NCc3ccccc3Cl)O[C@H]1CO2` belongs “inactive”; to `CO[C@H]1CN(C)C(=O)c2cc(NC(C)=O)ccc2OC[C@@H](C)N(C(=O)CN2CCOCC2)C[C@H]1C`, “inactive”.
To `C[C@H](O)C#Cc1ccc2c(c1)O[C@H](CN(C)C)[C@@H](C)CN([C@H](C)CO)S2(=O)=O` belongs “inactive”; to `COc1ccccc1N(CC(=O)N(CC(C)C)CC(C)C)S(=O)(=O)c1cccs1`, “inactive”.
Regarding `Cc1ccc(N(CC(=O)NCc2ccco2)S(=O)(=O)c2ccccc2)cc1`, the result was inactive.
With `O=C(CC1Nc2ccccc2NC1=O)Nc1ccc2c(c1)OCO2` (stereo not given), the molecule was classed as inactive.
Turning to `C[C@@H]1CN([C@@H](C)CO)C(=O)c2cc(NC(=O)CCCN(C)C)ccc2O[C@@H]1CN(C)Cc1ccc(-c2ccccc2)cc1`, the result was inactive.
As for `COC(=O)c1cn(CC(=O)NCc2ccco2)c2ccccc12`, the result was inactive.
To `O=C(CCNS(=O)(=O)c1cccc2nonc12)NC1CCCc2ccccc21` (stereo not given) belongs “inactive”; to `O=C(c1cccnc1)N1C[C@@H]2[C@H](c3ccccc31)[C@@H](CO)N2CC1CCCC1`, “inactive”; to `C[C@H]1CN([C@@H](C)CO)C(=O)c2cc(-c3ccccc3)cnc2O[C@H]1CN(C)Cc1ccccc1`, “inactive”.
As for `C[C@H](CO)N1C[C@H](C)[C@@H](CN(C)Cc2ccc(-c3ccccc3)cc2)Oc2ccc(NC(=O)C3CCCCC3)cc2C1=O`, the call was inactive.
To `N#C[C@@H]1[C@@H](c2ccccc2C2=CCCCC2)[C@H](CO)N1S(=O)(=O)c1ccccc1` belongs “inactive”.
